# About 83,000 compounds went through this panel and 20% of them were active in at least one assay; those are over-represented in the sample as a whole.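 Percent growth is the endpoint: 0 to 100 indicates growth inhibition (40 means 60% inhibition), 0 means no net growth, and negative values indicate cell death.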 A number with no mark means an inactive call. Activity calls are given as the source filed them. How the source made its calls: active means growth percent below 10; inactive means the rest.
# Experiments:
# Assay in all cases: NCI-60 one-dose screen, 48 h (100 = growth as untreated, 0 = no growth, -100 = all killed)
# Details in all cases: 10 µM unless noted
# HCT-15 colon = tested on: HCT-15 colon
# HT29 colon = tested on: HT29 colon
# SNB-75 CNS = tested on: SNB-75 CNS
# SNB-19 CNS = tested on: SNB-19 CNS
# PC-3 prostate = tested on: PC-3 prostate
# SK-MEL-5 melanoma = tested on: SK-MEL-5 melanoma
# UACC-62 melanoma = tested on: UACC-62 melanoma
# LOX IMVI melanoma = tested on: LOX IMVI melanoma
# SK-MEL-28 melanoma = tested on: SK-MEL-28 melanoma
# SK-MEL-2 melanoma = tested on: SK-MEL-2 melanoma
# EKVX NSCLC = tested on: EKVX NSCLC
# SN12C renal = tested on: SN12C renal
# UO-31 renal = tested on: UO-31 renal
# TK-10 renal = tested on: TK-10 renal
# ACHN renal = tested on: ACHN renal
# CAKI-1 renal = tested on: CAKI-1 renal
# CCRF-CEM leukemia = tested on: CCRF-CEM leukemia
# MOLT-4 leukemia = tested on: MOLT-4 leukemia
# A498 renal = tested on: A498 renal
# U251 CNS = tested on: U251 CNS
Structure (SMILES),growth (HCT-15 colon),growth (HT29 colon),growth (SNB-75 CNS),growth (SNB-19 CNS),growth (PC-3 prostate),growth (SK-MEL-5 melanoma),growth (UACC-62 melanoma),growth (LOX IMVI melanoma),growth (SK-MEL-28 melanoma),growth (SK-MEL-2 melanoma),growth (EKVX NSCLC),growth (SN12C renal),growth (UO-31 renal),growth (TK-10 renal),growth (ACHN renal),growth (CAKI-1 renal),growth (CCRF-CEM leukemia),growth (MOLT-4 leukemia),growth (A498 renal),growth (U251 CNS)
N#C/C(=C\c1ccc(Br)cc1)n1nnc2cccc(F)c21,1.81% (active),11.8%,-24.8% (active),25.6%,29%,1.82% (active),22.7%,-56.3% (active),49.5%,22.3%,61.8%,4.62% (active),2.69% (active),15.6%,20.2%,18.2%,-2.73% (active),1.33% (active),,
O=C(CCN1CCCC1)Nc1ccc2c(Nc3ccccc3)c3ccccc3nc2c1,-3.61% (active),4.21% (active),10.9%,18.4%,19.9%,40.4%,30.3%,-55.3% (active),62.3%,41.4%,59.3%,13.3%,-28.3% (active),1.74% (active),1.77% (active),-11.9% (active),,-4.75% (active),,
Nc1nc(N)nc(NCc2ccccc2)n1,97.6%,101%,96.5%,107%,105%,,101%,101%,106%,,99.3%,98.4%,91.1%,95.8%,106%,99.7%,109%,95.4%,,
O=C(Nc1nc2ccc(C(=O)N3CCN(c4ccc(Cl)c(Cl)c4)CC3)cc2s1)c1ccc(NCCc2ccccc2)c([N+](=O)[O-])c1,98.3%,100%,98.1%,100%,92.4%,87.9%,78.1%,98.3%,105%,104%,95.3%,93.3%,60.7%,113%,101%,87%,93.6%,95.7%,79.4%,
Cc1ccc(-c2c(Br)c(OC(=O)CO[C@@H]3C[C@H](C)CC[C@H]3C(C)C)c(-c3ccc(C)cc3C)c(Br)c2OC(=O)CO[C@H]2C[C@@H](C)CC[C@@H]2C(C)C)c(C)c1,99.6%,103%,85.6%,101%,92.8%,55.3%,102%,94.4%,108%,90.2%,101%,98.9%,87%,92.8%,104%,97%,90%,97.6%,96.1%,
Cc1ccc2[nH]c(=O)cc(-n3nncc3COc3ccc(C=O)cc3)c2c1,102%,105%,91.2%,102%,97.8%,101%,93.7%,99.6%,113%,101%,103%,106%,62.9%,109%,98.9%,87.8%,97.9%,108%,117%,
O=c1[nH]c(=O)[nH]c(=S)[nH]1,103%,99.1%,96.5%,101%,102%,,96.1%,98.1%,102%,103%,97.8%,94.3%,89.2%,95.8%,94.3%,94.9%,101%,105%,,
CCN1C(=O)/C(=c2\sc3n(c2=O)NC2C(N=3)N(CC)C(=O)N2CC)c2ccccc21 (stereo not given),33.7%,12.9%,7.11% (active),50.8%,29.6%,30.9%,43.9%,55.4%,55.5%,65.8%,60.4%,43.8%,48.9%,83.3%,49.3%,42.1%,,58.9%,,
CC(C)(O)C1CCCN1C(=O)c1ccccc1I (stereo not given),98.7%,95.4%,100%,78.2%,80.7%,92.9%,64.3%,101%,105%,132%,97.7%,95%,82.7%,107%,105%,88.2%,41.1%,-67.6% (active),73.6%,
O=C(Nc1cccc(Cl)c1)Oc1c(Br)c(Br)c(Br)c(Br)c1Br,98.2%,91.8%,90%,101%,59.5%,75.2%,82.1%,88.6%,93.1%,79%,92.1%,92.7%,74.9%,99.9%,104%,90.5%,87.9%,99.7%,78.3%,
Cc1ccc(O)c(C(=O)O)c1,104%,102%,107%,109%,104%,105%,104%,101%,114%,109%,118%,104%,94%,72.7%,106%,,98.1%,97.7%,99.9%,
O=C(CN1CCOCC1)Nc1ccc2ncnc(Nc3ccc(Oc4cccc(F)c4)c(Cl)c3)c2c1,72.8%,83.5%,79.5%,73.2%,59.3%,,76.7%,80.4%,83%,93.6%,29.8%,48.9%,31.6%,39.5%,24.1%,38.3%,82.3%,64.8%,63.2%,
CCOc1ccc(/C=N/Nc2cc(C)nc3ccc(Cl)cc23)cc1,-0.545% (active),26.9%,101%,76.1%,71.2%,66.2%,68.2%,-85.6% (active),28.2%,91%,81.7%,-26% (active),47.6%,121%,51.2%,78.2%,0.25% (active),-30.5% (active),,
O=C(N/N=C/c1ccc(F)cc1)c1ccccc1Nc1cccc(C(F)(F)F)c1,85.6%,118%,99.5%,90.2%,96.2%,,101%,86.6%,91.2%,114%,,102%,94.1%,130%,102%,112%,6.32% (active),7.44% (active),70.8%,
CC(C)(C)OC(=O)N1C/C(=C\c2ccoc2)C(=O)/C(=C/c2ccoc2)C1,99.6%,,77%,96.5%,89.5%,99.8%,88.3%,90.7%,102%,96.4%,102%,97.8%,74.2%,94.8%,99.6%,82.5%,16.5%,76.1%,74.1%,88.2%
CCCC1C(C(=O)OCC)=C(N)Oc2cc(O)ccc21 (stereo not given),96.7%,,76.9%,103%,77.5%,96.5%,94.8%,90.4%,114%,99%,80.6%,103%,70.7%,105%,94.1%,,99.7%,89%,109%,104%
CN(C)CCCn1c2c(c3ccc(-c4ccn[nH]4)cc3c1=O)C(=O)c1ccccc1-2,10.9%,,53.1%,22.7%,52.3%,31.5%,50.3%,15%,89.8%,121%,34.2%,5.41% (active),25.5%,54.4%,-28.9% (active),,0.484% (active),-0.72% (active),,16.9%
